Screening results as filed in PubChem BioAssay.
NadD inh = inhibitors of Staphylococcus aureus NadD | purified NadD enzyme, colorimetric absorbance read-out | inhibition, % at 20 µM | 0.78% of 360,000 active; in the data active means inhibition above about 26%
CRFBP-R2 block = antagonists of CRF-binding protein/CRF-R2 receptor complex; 0.59% of 350,000 active; AID 588475; inhibition, % at 11.8 µM; HEK293 CRF-R2/CRF-BP, CRF-induced calcium fluorescence;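 active means inhibition of the ligand-induced calcium signal above about 50% at the single tested concentration, limit read from the data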
FAS TE block = FAS thioesterase (human) inhibition | 0.67% of 360,000 active | recombinant FAS-TE, OMFH fluorogenic substrate, fluorescence endpoint | inhibition, % at 15 µM | P49327;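 active means compounds whose normalised, plate-corrected inhibition of enzyme fluorescence in the single-dose primary screen is 50% or more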;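 further: 0% = DMSO with enzyme and 100% = substrate without enzyme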
NRP1-CendR mod = modulators of CendR peptide binding to human neuropilin-1; FAM-RPARPAR peptide binding to NRP-1, fluorescence polarization; inhibition, % at 25 µM; 0.85% of 360,000 active; AID 602438;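 active means inhibition or corrected inhibition above about 18%, plus a signal ratio from 0.5 to 1.5, limit read from the data, passing the limit was not always enough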
Myeloid diff MLP = myeloid differentiation induction. 1% of 360,000 active. calls only at 10 µM. AID 624256. ER-HoxA9 myeloid progenitors, lysozyme-GFP differentiation, flow cytometry;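 active means normalized GFP-positive differentiation at or above the plate's own cutoff, the solvent-only control mean plus 3 SD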;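 further: cells exposed to compound for four days before flow analysis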
Myeloid diff CP1 = myeloid differentiation induction; shares compounds with Myeloid diff MLP; ER-HoxA9 myeloid progenitors, GFP/Mac1 double-positive flow; calls only; 2% of 2,300 active;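 active means share of green or green-and-red cells above 9 and 9% in run 1 or 4 and 3% in run 2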
GFP autofluor = flagged as fluorescent in myeloid differentiation counter-screen; fluorescence response, % (no concentration beside the values); ER-HoxA9 myeloid progenitors, no estrogen, GFP autofluorescence flow cytometry; vehicle wells 0%, positive control 100%; shares compounds with Myeloid diff MLP; 7.4% of 2,300 active;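 active means over 5% cells positive for green fluorescent reporter, or over 2% positive for both it and APC stain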;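 further: range taken on the double positive population between DMSO and positive control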
* hit, by the source's call. A selection: hits, their analogues and other compounds. The true share with any hit is near 3.6%.

`Cc1ccc2c(c1)S/C(=C\c1cccc[n+]1C)N2CCO` gave NadD inh 9, CRFBP-R2 block 1, FAS TE block -7, NRP1-CendR mod -7, Myeloid diff MLP active, Myeloid diff CP1 inactive and GFP autofluor 68*.
For CCC(=O)N(CCC(c1ccc(C)cc1)c1ccco1)Cc1ccco1 (stereo not given) the results were NadD inh 20, CRFBP-R2 block 19, FAS TE block 2, NRP1-CendR mod -20, Myeloid diff MLP inactive, Myeloid diff CP1 inactive and GFP autofluor 0.
For Cc1ccc(S(=O)(=O)N2C[C@H]3C(=O)C[C@@H](c4ccccc4)N(S(=O)(=O)c4ccc(Br)cc4)[C@H]3C[C@H]2c2ccccc2)cc1 the results were NadD inh 11, FAS TE block 25, NRP1-CendR mod 7, Myeloid diff MLP active, Myeloid diff CP1 inactive and GFP autofluor 4.
CN1CCN(C(=O)c2ccccc2NS(=O)(=O)c2ccc(F)cc2)CC1 was read as NadD inh 1, CRFBP-R2 block -8, FAS TE block -10, NRP1-CendR mod -2 and Myeloid diff MLP inactive.
`CCOc1ccccc1-n1c(SCC(N)=O)nnc1-c1ccccc1` gave NadD inh -4, CRFBP-R2 block -20, FAS TE block -9, NRP1-CendR mod -2, Myeloid diff MLP inactive, Myeloid diff CP1 inactive and GFP autofluor 1.
Screening COc1cccc(Cn2cnc3c(N)c(C)c(C)cc32)c1 returned NadD inh 1, CRFBP-R2 block -24, FAS TE block 1, NRP1-CendR mod 2, Myeloid diff MLP inactive, Myeloid diff CP1 inactive and GFP autofluor 0.
Screening O=C(O)CCC(=O)NNC(=O)c1ccc(-c2ccccc2)cc1 returned NadD inh 0, CRFBP-R2 block -13, FAS TE block -8, NRP1-CendR mod 11, Myeloid diff MLP inactive, Myeloid diff CP1 inactive and GFP autofluor 2.
`Cc1ccc2cc(C#N)c(SCC(=O)NNC(=O)Cc3ccccc3)nc2c1` gave NadD inh 11, CRFBP-R2 block -8, FAS TE block -17, NRP1-CendR mod -10, Myeloid diff MLP active, Myeloid diff CP1 inactive and GFP autofluor 0.
Screening CNc1ccccc1C(=O)OCC(=O)N1CCc2ccccc2C1 returned NadD inh -1, CRFBP-R2 block 6, FAS TE block 1, NRP1-CendR mod 1 and Myeloid diff MLP inactive.
`Cc1cccc(-c2nc3c(s2)CCc2onc(-c4ccc(Br)cc4)c2-3)c1` gave NadD inh -3, CRFBP-R2 block 3, FAS TE block 15, NRP1-CendR mod 10 and Myeloid diff MLP inactive.
Screening Cn1ccnc1SCC(=O)Nc1cc(C(F)(F)F)ccc1N1CCOCC1 returned NadD inh -3, CRFBP-R2 block -3, FAS TE block -10, NRP1-CendR mod 4, Myeloid diff MLP inactive, Myeloid diff CP1 inactive and GFP autofluor 0.
Screening Cc1cc(/C=C(\C#N)C(=O)O)c(C)n1CC(C)C returned NadD inh -1, CRFBP-R2 block 16, FAS TE block -4, NRP1-CendR mod 2, Myeloid diff MLP active, Myeloid diff CP1 inactive and GFP autofluor 1.
O=C(Cn1cnc2c(NCc3ccccc3)ncnc21)NCc1nc2ccccc2[nH]1 was read as NadD inh -1, CRFBP-R2 block -10, FAS TE block -5, NRP1-CendR mod 5 and Myeloid diff MLP inactive.
For CCN(c1ccccc1)S(=O)(=O)c1ccc(Cl)c(NC(=O)CSc2nc(N)cc(=O)[nH]2)c1 the results were NadD inh 7, CRFBP-R2 block -9, FAS TE block -15, NRP1-CendR mod 6 and Myeloid diff MLP inactive.
